# According to ChEMBL document CHEMBL3988442, “University of Dundee, Small-Polar-MMV Screening Library” (2021):
# In all, about 69,000 compounds went through this assay and about 950 (1.4%) showed an effect of 50% or more. Many of the other results were omitted from the sample, so strong results are more common in it than they were.
# Test system: Mycobacterium tuberculosis
# Assay: Cornell M. t heat shock assay; further: in the data most compounds retested in dose-response had high values
# Type: functional, organism-based
# Set-up: dose or concentration left out as unconfirmed
row,SMILES,Percent Effect [%]
1,O=C(c1cccnc1Oc1ccc(Cl)cc1)N1CC[C@@H](O)C1,54.07
2,O=C(O)C(F)(F)F.c1ccn(Cc2nnc3n2CCCN(Cc2ccoc2)C3)c1,-15.36
3,CCc1c(C)nc(-n2nc(-c3cccs3)cc2N)[nH]c1=O,106.4
4,CC(C)(CNC(=O)C(C)(C)c1ccccc1F)C(N)=O,-4.561
5,Cc1cc(C(=O)N2CC[C@]3(C[C@@H](OCc4ccccn4)CO3)C2)c(C)o1.O=C(O)C(F)(F)F,38.17
6,O=C(CCC1CCCO1)NS(=O)(=O)c1ccc(Cl)cc1 (stereo not given),2.708
7,COCCN1C(=O)[C@H]2CC[C@@H]1CN(Cc1nnc(-c3ccccc3)o1)C2,0.9802
8,CCn1ccc(-c2cc(NCCCOc3ccccc3C)nc(C)n2)n1,105.6
9,COc1cccc(-c2nc(CNCCCn3cccn3)cs2)c1,37.34
10,Cc1nc(-c2cc(Cl)cc3c2OC(CN)C3)c[nH]1 (stereo not given),52.4
11,O=C(O)C(=O)O.c1cncc(CN2CCC(c3ccc4c(c3)OCO4)CC2)c1,-6.288
12,C[C@@H]1CN(Cc2ccoc2)C[C@]12CCN(CC(=O)N(C)C)C2=O.O=C(O)C(F)(F)F,10.48
13,Oc1nc(N2CCCC2)nc2c1CCN(Cc1ccsc1)CC2,-11.88
14,Cc1cnccc1CNCc1ccc(OC23CCCN(CC2)C3)cc1 (stereo not given),-9.053
15,Cl.O=c1c2sccc2nc2n1CCN(Cc1ccsc1)CC2,-19.75
16,CCN1CCC2(CCC(=O)N2Cc2cccc(C)n2)CC1.O=C(O)C(F)(F)F.O=C(O)C(F)(F)F,-30.9
17,COc1ccc(C(C)NCc2ccsc2)cc1Cn1cccn1 (stereo not given),-10.38
18,CCc1cnc(N)nc1NCc1ccc(OC)cc1OC,-28.22
19,COc1ccc(CCNC(=O)Nc2cc(C)nn2C)cc1,8.379
20,COCCN1CCC2(CC1)C(=O)Nc1ccc(C(=O)NC(C)C)cc12.O=C(O)C(F)(F)F,-30.6
21,Cc1noc(NC(=O)c2ccc(F)cc2)n1,105.9
22,CN(Cc1nc2ccccc2n1C)CC1CCCN1c1cccnn1 (stereo not given),101.2
23,Cc1cc2nc(C(C)C)cc(NCc3ccncc3)n2n1,10.36

row,SMILES,Percent Effect [%]
1,CC(C)C[C@H](N)COc1cccc(F)c1Oc1cccc(Cl)c1,103.9
2,COc1ccc2[nH]cc(C(=O)CNc3nc(C)cs3)c2c1.I,4.496
3,COCCCN(Cc1cc(O)nc2ccccc12)C(=O)NC(C)C,-0.9795
4,CN(C)C(=O)CO[C@H]1CN(Cc2ccsc2)[C@@H]2COC[C@H]12.O=C(O)C(F)(F)F,37.89
5,CCc1nnc2n1CCN(Cc1csc(-c3cnn(C)c3)n1)C2,103.2
6,COc1ccc(CN2C[C@@H]3OCCN(CCN4CCCC4)[C@@H]3C2)cc1.O=C(O)C(F)(F)F.O=C(O)C(F)(F)F.O=C(O)C(F)(F)F,-18.96
7,CS(=O)(=O)NC[C@@H]1OC[C@H]2CN(Cc3ccccc3)CC[C@H]21.O=C(O)C(F)(F)F,25.84
8,Cl.c1nc(N2CCOCC2)sc1-c1cncn1CCCN1CCCCC1,-3.925
9,Cl.Cn1nc(C2CCN(C(=O)CN3CCCCC3)CC2)c2cccnc21,-23.31
10,Cc1cc(NCc2ccc(C#N)cc2)n2nc(C)cc2n1,-9.847
11,CCOCC1CN(C(=O)c2cscn2)Cc2cn(C)nc21.O=C(O)C(F)(F)F (stereo not given),-37.83
12,Cn1cnc2ccc(NC(=O)CCCn3cccn3)cc2c1=O,5.614
13,c1ccc(CN2C[C@H]3CC[C@@H]2CN(Cc2nnc(C4CC4)o2)C3)cc1,-5.775
14,CN(C)C(=O)CN1CCC2(CCN(CC3CC3)CC2)C1=O.O=C(O)C(F)(F)F,-28.35
15,O=C(O)C(F)(F)F.O=C(O)C(F)(F)F.OCCN1CC2(CCN(CC3CC3)CC2)c2ccccc21,-22.04
16,Cc1ccc(C(=O)Nc2cn[nH]c2)cc1,-8.204
17,Cc1cc(CN2CCC(CNC(=O)Cc3ccc(F)cc3)C2)[nH]n1 (stereo not given),-9.663
18,COCCn1ccc2ccc(C(=O)O)cc21,-0.8971
19,Cn1cc(C2CCCN2CCc2nc3ccccc3c(=O)[nH]2)cn1 (stereo not given),2.636
20,Cc1cccc(CN2CCC(NCC3CNc4cc(C)nn4C3)CC2)c1 (stereo not given),108.8
21,COC(=O)c1cccc(CN(C)C(C)c2ccccn2)c1 (stereo not given),-7.966
22,Cc1ncc2c(n1)CCCC2NC(=O)c1cnn(Cc2ccccc2)c1 (stereo not given),-15.56
